The source of these data is PubChem BioAssay (NCATS).

Inconclusive results are not listed. A number with no mark means an inactive call. The source made the active and inactive calls. The call rests on the fitted dose curve; in most records, active means well fitted cell-killing curve with a large enough effect; inconclusive means small, poorly fitted or top-dose-only effect, or effect the other way; inactive means no such curve, though single readings can be large or run the other way.
Potency means the concentration at half of the fitted maximal effect.

The assay in a line: Quantitative High-Throughput drug screen in 47 multiple myeloma cell lines against the NCATS MIPE library collection: KMS26_JCRB cell viability assay (AID 1918975). Further: nearly all actives have a fitted effect of over 45% in size. To be noted: KMS26 myeloma cells viability, CellTiter-Glo ATP, 48 h; series mostly up to 45.8 µM; viability (% of DMSO): at the top concentration. The text has this:
PI: Beverly A. Mock Ph.D.
Laboratory of Cancer Biology and Genetics,
Center for Cancer Research, National Cancer Institute,
National Institute of Health, Bethesda, Maryland
Drug resistance and disease progression are common in multiple myeloma (MM) patients, underscoring the need for new therapeutic combinations. […] We hypothesized that effective combinations would reduce MYC expression and enhance p16 activity. […] These preclinical data identify potentially useful drug combinations for evaluation in drug-resistant MM and reveal potential mechanisms of combined drug sensitivity.
Described herein is the primary MIPE qHTS used to cherrypick compounds. Validated compounds were then further tested for potential synergistic activiy.
[1] Peat TJ, Gaikwad SM, Dubois W, Gyabaah-Kessie N, Zhang S, Gorjifard S, Phyo Z, Andres M, Hughitt VK, Simpson RM, Miller MA, Girvin AT, Taylor A, Williams D, D'Antonio N, Zhang Y, Rajagopalan A, Flietner E, Wilson K, Zhang X, Shinn P, Klumpp-Thomas C, McKnight C, Itkin Z, Chen L, Kazandijian D, Zhang J, Michalowski AM, Simmons JK, Keats J, Thomas CJ, Mock BA. Drug combinations identified by high-throughput screening promote cell cycle transition and upregulate Smad pathways in myeloma. Cancer Lett. 2023 Aug 1;568:216284. doi: 10.1016/j.canlet.2023.216284. Epub 2023 Jun 24. PMID: 37356470; PMCID: PMC10408729.
SEQUENCE No. (e.g., 1, 2, 3, etc.); […] (e.g., Cells, Incubation, Reagent, etc.); VALUE and DESCRIPTION.
1; Cells; 5 uL; white, solid bottom 1536-well Greiner assay plate.
2; Compounds; 23 nL; Kalypsis pin tool (Wako USA) equipped with a 1536-well pin head to transfer to the assay plates.
3; Incubation; 48 hours; 37C incubation.
4; Reagent;5uL; CellTiter Glo (Promega).
5; Detector; 425V; Luminescence; Viewlux PerkinElmer.
NOTES (numbers refer to Sequence numbers above)
1. The cell-based screening methods employed in this study were like those previously published. Briefly, the corresponding myeloma cell lines were screened in 1,536-well plates with 500 cells, 5-uL per well for inhibition of cell viability (assessed by measuring ATP levels with CellTiterGlo).
2. NCATS MIPE 4.0 library of approved and investigational drugs were added using the Kalypsis pin tool. Wells treated with DMSO only for 100% viability and media only wells for 0% viability were used as controls.
3. The assay plates were covered and incubated for 48 hours in a 37C, 5% CO2 incubator with controlled humidity.
4. After 48 hours, CellTilter-GloTM luminescent substrate mix (Promega) reagent was added to the assay plate and plates we incubated for 5 min at room temperature.
5. Signal was measured as median relative luminescence units on a ViewLux (PerkinElmer) multiplate reader.
[1] Heske CM, Davis MI, Baumgart JT, Wilson K, Gormally MV, Chen L, Zhang X, Ceribelli M, Duveau DY, Guha R, Ferrer M, Arnaldez FI, Ji J, Tran HL, Zhang Y, Mendoza A, Helman LJ, Thomas CJ. Matrix Screen Identifies Synergistic Combination of PARP Inhibitors and Nicotinamide Phosphoribosyltransferase (NAMPT) Inhibitors in Ewing Sarcoma. Clin Cancer Res. 2017 Dec 1;23(23):7301-7311. doi: 10.1158/1078-0432.CCR-17-1121. Epub 2017 Sep 12. PMID: 28899971; PMCID: PMC6636827.
Background: Cellular ATP, detected with luciferase, serves as a proxy for viable cell number.
`CS(=O)(=O)Nc1ccc([N+](=O)[O-])cc1Oc1ccccc1`: the Potency is 18.7 µM (active).
For `CCC1(C)CC(=O)NC1=O` (stereo not given), the “viability (% of DMSO)” value was 138%.
Turning to `CN1CCN2c3ccccc3Cc3ccccc3C2C1` (stereo not given), the Potency was 26.4 µM (active).
As for `N[C@@H](Cc1c[nH]c2ccc(O)cc12)C(=O)O`, the “viability (% of DMSO)” value is 144%.
Same read-out and setting: under `Fc1ccc([C@@H]2CCNC[C@H]2COc2ccc3c(c2)OCO3)cc1` stands 104%.
Take `O=C1N(c2ccccc2)c2ccccc2C1(Cc1ccncc1)Cc1ccncc1`: the Potency is 37.2 µM (active).
`O=C(c1ccc(F)cc1)C1CCN(CCn2c(=O)[nH]c3ccccc3c2=O)CC1`: the “viability (% of DMSO)” value was 127%.
The same measure, in the same setting: under `Cc1ccccc1N1C(=O)c2cc(S(N)(=O)=O)c(Cl)cc2NC1C` (stereo not given) stands 128%.
Take `Clc1ccc(C(c2ccccc2Cl)C(Cl)Cl)cc1` (stereo not given): the Potency is 18.7 µM (active).
Same read-out and setting: under `Nc1nc2c(ncn2COC(CO)CO)c(=O)[nH]1` stands 20.9 µM (active).
As for `CN(C)c1nc(N(C)C)nc(N(C)C)n1`, the “viability (% of DMSO)” value was 118%.
On to `Cn1c(=O)c2[nH]cnc2n(C)c1=O`, for which the “viability (% of DMSO)” value is 120%.
On the same count and under the same terms, next, `Nc1nnc(-c2cccc(Cl)c2Cl)c(N)n1`: 140%; `O=C(C1CCCCC1)N1CC(=O)N2CCc3ccccc3C2C1` (stereo not given): 139%.
Take `CS(=O)(=O)CCNCc1ccc(-c2ccc3ncnc(Nc4ccc(OCc5cccc(F)c5)c(Cl)c4)c3c2)o1`: the Potency was 16.6 µM (active).
On to `CN1C2CCC1CC(OC(=O)C(CO)c1ccccc1)C2` (stereo not given), for which the “viability (% of DMSO)” value is 151%.
As for `NC(=O)NO`, the Potency was 1.18 µM (active).
The same measure, in the same setting: next, `CC[C@@]1(O)C(=O)OCc2c1cc1n(c2=O)Cc2cc3c(CN(C)C)c(O)ccc3nc2-1`: 20.9 µM (active).
`CN1C(C(=O)Nc2ccccn2)=C(O)c2ccccc2S1(=O)=O`: the “viability (% of DMSO)” value was 103%.
Same read-out and setting: next, `CC(=O)OCC(CCn1cnc2cnc(N)nc21)COC(C)=O`: 125%; `CC1COc2c(N3CCN(C)CC3)c(F)cc3c(=O)c(C(=O)O)cn1c23` (stereo not given): 137%.
`CC(C)C(=O)Nc1ccc([N+](=O)[O-])c(C(F)(F)F)c1`: the Potency was 8.33 µM (active).
For `CC[N+](CC)(CC)CCOc1cccc(OCC[N+](CC)(CC)CC)c1OCC[N+](CC)(CC)CC`, the “viability (% of DMSO)” value is 121%.
The same measure, in the same setting: under `COc1ccc(C2CNC(=O)C2)cc1OC1CCCC1` (stereo not given) stands 142%; under `CN(C)CCOC(c1ccccc1)c1ccccc1`, 120%; under `NCCCCCC(=O)O`, 145%.
`CN(C)CCC=C1c2ccccc2C=Cc2ccccc21`: the Potency is 6.62 µM (active).
Take `CCC1(c2ccccc2)C(=O)NCNC1=O`: the “viability (% of DMSO)” value was 174%.
On the same count and under the same terms, next, `CCc1cccc2c3c([nH]c12)C(CC)(CC(=O)O)OCC3` (stereo not given): 106%.
The same measure, in the same setting: next, `NCCc1cnc[nH]1`: 112%.
Still for that read-out and setting: under `Cc1cc(C(C)(C)C)cc(C)c1CC1=NCCN1` stands 127%; under `O=c1[nH]cc(F)c(=O)[nH]1`, 115%.
Consider `O=C(c1ccc(OCCN2CCCCC2)cc1)c1c(-c2ccc(O)cc2)sc2cc(O)ccc12`, for which the Potency is 20.9 µM (active).
`CN(C)C(=N)N=C(N)N`: the “viability (% of DMSO)” value is 171%.
`OCCN1CCN(CCCN2c3ccccc3Sc3ccc(C(F)(F)F)cc32)CC1`: the Potency is 20.9 µM (active).
As for `NCCS(=O)(=O)O`, the “viability (% of DMSO)” value was 133%.
Still for that read-out and setting: next, `Nc1ccn([C@H]2CC[C@@H](CO)O2)c(=O)n1`: 128%.
Take `Cn1cnc2c1c(=O)[nH]c(=O)n2C`: the Potency is 20.9 µM (active).
For the molecule `Cc1cn([C@H]2C=C[C@@H](CO)O2)c(=O)[nH]c1=O`, the “viability (% of DMSO)” value was 107% [at 92.2 µM].
For the molecule `O=C(Nc1ccc([N+](=O)[O-])cc1Cl)c1cc(Cl)ccc1O`, the Potency is 1.87 µM (active).
